Source: PubChem BioAssay
CRFR2-BP antag: antagonists of CRF-binding protein/CRF-R2 receptor complex; HEK293 CRF-R2/CRF-BP, CRF-induced calcium fluorescence; inhibition, % at 11.8 µM; actives 0.59% (n = 350,000);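 active means inhibition of the ligand-induced calcium signal above about 50% at the single tested concentration, limit read from the data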
NadD block: NadD (S. aureus) enzyme inhibition. purified NadD enzyme, colorimetric absorbance read-out. inhibition, % at 20 µM. actives 0.78% (n = 360,000). AID 602399; in the data active means inhibition above about 26%
NRP1-CendR mod: NRP-1/CendR interaction modulation; O14786; FAM-RPARPAR peptide binding to NRP-1, fluorescence polarization; inhibition, % at 25 µM; actives 0.85% (n = 360,000); AID 602438;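 active means inhibition or corrected inhibition above about 18%, plus a signal ratio from 0.5 to 1.5, limit read from the data, passing the limit was not always enough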
Myeloid diff 2: myeloid differentiation induction. actives 1% (n = 360,000). ER-HoxA9 myeloid progenitors, lysozyme-GFP differentiation, flow cytometry. calls only at 10 µM. AID 624256;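 active means normalized GFP-positive differentiation at or above the plate's own cutoff, the solvent-only control mean plus 3 SD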;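 further: cells exposed to compound for four days before flow analysis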
FAS TE block: blocks the thioesterase domain of human fatty acid synthase | P49327 | recombinant FAS-TE, OMFH fluorogenic substrate, fluorescence endpoint | inhibition, % at 15 µM | actives 0.67% (n = 360,000) | AID 602261;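 active means compounds whose normalised, plate-corrected inhibition of enzyme fluorescence in the single-dose primary screen is 50% or more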
Myeloid diff CP1: compounds promoting myeloid differentiation; actives 2% (n = 2,300); shares compounds with Myeloid diff 2; calls only; ER-HoxA9 myeloid progenitors, GFP/Mac1 double-positive flow; AID 651706;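 active means share of green or green-and-red cells above 9 and 9% in run 1 or 4 and 3% in run 2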
GFP autofluor: counter-screen for myeloid differentiation promoters: compound fluorescence | shares compounds with Myeloid diff 2 | ER-HoxA9 myeloid progenitors, no estrogen, GFP autofluorescence flow cytometry; vehicle wells 0%, positive control 100% | fluorescence response, % (concentration not given with the values) | actives 7.4% (n = 2,300);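 active means over 5% cells positive for green fluorescent reporter, or over 2% positive for both it and APC stain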
Numbers stand for hits; - = inactive; . = no result shown; + = active, no number. In the library only some 3.6% were active in any assay of this set; here they are far more common.

SMILES	CRFR2-BP antag	NadD block	NRP1-CendR mod	Myeloid diff 2	FAS TE block	Myeloid diff CP1	GFP autofluor
COc1ccc(-c2nn(-c3ccccc3)cc2/C=N/NC(N)=S)cc1OC	-	-	-	-	-	.	.
CCOc1ccc(NC(=S)N2c3ccccc3CC2C)cc1 (stereo not given)	-	-	-	-	-	-	-
Cc1sc(NC(=O)c2ccco2)c(C(c2cccnc2)N2CCN(CCO)CC2)c1C (stereo not given)	-	-	-	-	-	.	.
C=CCN1C(=O)CSc2ccc(C(=O)NCc3ccc(F)cc3)cc21	-	-	-	-	-	.	.
CC1CN(C(=O)COC(=O)Cc2c(F)cccc2Cl)CC(C)O1 (stereo not given)	-	-	-	-	-	.	.
O=S1(=O)CCOCCN1Cc1ccccc1	-	-	-	-	-	.	.
CCOC(=O)Nc1nc(C)c(C(=O)c2ccc(Cl)cc2)s1	-	-	-	-	-	-	-
CCOC(=O)c1cc(-c2ccccc2)sc1NC(=O)c1ccc(OC)cc1	-	.	.	.	.	.	.
Clc1ncnc2scc(-c3ccc(Br)cc3)c12	-	-	-	-	-	.	.
O=C1CSC(=Nc2ccc(F)cc2)N1	-	-	-	+	-	-	-
CC1(C)Cc2c(sc3nc4n(c(=N)c23)CCC4)CO1	-	-	-	-	-	-	-
CC(/C=N/NC(=O)CSc1n[nH]c(=O)[nH]c1=O)=C\c1ccccc1	-	-	-	-	-	-	-
CCc1c(C)nc2ncnn2c1N1CCCC(C(=O)NCc2ccc3c(c2)OCO3)C1 (stereo not given)	-	-	-	-	-	.	.
COC(=O)C1=CN(Cc2ccc(OC)c(OC)c2)C=C(C(=O)OC)C1c1cccc(F)c1	-	-	-	+	-	-	-
CC1(C(=O)NS(=O)(=O)C2CC2)CCCN(C(=O)Cc2ccc3ccccc3c2)C1 (stereo not given)	.	-	-	-	-	.	.
COc1cc(NCC(=O)Nc2cccc(S(=O)(=O)N3CCCCC3)c2)cc(OC)c1OC	-	-	-	+	-	-	-
Cc1ccc(OCC(O)CNC2CCCC2)c(C)c1 (stereo not given)	-	-	-	-	-	.	.
CC(C(=O)c1ccc(Br)cc1)[n+]1cccc(NC(=O)c2ccccc2)c1 (stereo not given)	-	-	-	-	-	.	.
CC1CCCCC1NC(=O)C(=O)NCC1CCCO1 (stereo not given)	-	-	-	-	-	-	-
CN1C(=O)/C(=C/c2cn(CC(=O)N3CCCCC3)c3ccccc23)NC1=S	-	-	-	+	-	-	97
COc1ccc([C@H]2CC(=O)C[C@@H](CCn3cccn3)O2)cc1	.	-	-	-	-	.	.
CCOC(=O)c1c(C)[nH]c(C(=O)COC(=O)c2ccc(F)c(S(=O)(=O)N3CCOCC3)c2)c1C	-	-	-	+	-	-	-
O=S1(=O)CC2N=C(N(Cc3c(F)cccc3Cl)c3ccccc3F)SC2C1 (stereo not given)	-	-	-	-	-	.	.
Cc1ccc(/C=N/c2sc(Cc3ccccc3)c(C)c2C(N)=O)o1	-	-	-	-	-	-	-
O=C(CN1C(=O)c2ccccc2C1=O)N1CCN(S(=O)(=O)c2ccccc2)CC1	-	-	-	-	-	.	.
SMILES	CRFR2-BP antag	NadD block	NRP1-CendR mod	Myeloid diff 2	FAS TE block	Myeloid diff CP1	GFP autofluor
CC[C@@H](CCC=C(C)C)C(=O)N(Cc1ccccc1)c1ccccc1	-	-	-	-	-	.	.
O=[N+]([O-])c1cccc(/C=C/c2nc(C=Nc3ccc4ccccc4c3)c(O)o2)c1	-	-	-	+	-	-	5.7
CC1=NN(C(C#N)c2ccc(F)cc2)C(C)(C)C1 (stereo not given)	-	-	-	+	-	-	-
N#Cc1cccc(C#N)c1Oc1ccc(N)cc1	-	-	-	-	-	.	.
CN(C)Cc1ccccc1C(O)(c1ccccc1)c1ccccc1	-	-	-	-	-	.	.
COC(=O)c1sc2ccccc2c1-n1cccc1C(=O)C(=O)Nc1ccc(OC)cc1	-	-	-	-	-	.	.
COc1ccccc1NS(=O)(=O)c1cc(NC(=O)c2cccs2)ccc1N1CCCCC1	-	-	-	+	-	-	-
CCN1CCN(c2ccc(S(=O)(=O)N3CCCCC3)cc2NC(=O)c2ccc([N+](=O)[O-])o2)CC1	-	-	-	-	-	-	-
OC1CCNC(=S)N1c1ccccc1 (stereo not given)	-	-	-	+	-	-	-
O=C(Nc1ccc(F)cc1)C1CCN(C(=O)c2ccc(F)cc2)CC1	-	-	-	-	-	.	.
O=C(CSc1cccc[n+]1[O-])Nc1cc([N+](=O)[O-])ccc1Cl	-	-	-	-	-	.	.
CCCn1c(N)c(N2CCCCC2)c(=O)n(CC(=O)Nc2ccccc2C(F)(F)F)c1=O	-	-	-	-	-	.	.
Cc1ccccc1-c1ccc2c(c1)O[C@H](CN(C)C(=O)C1CC1)[C@@H](C)CN([C@@H](C)CO)S2(=O)=O	-	-	-	-	-	.	.
OCCN(Cc1ccccc1)Cc1ccc(F)c(F)c1	-	-	-	-	-	-	-
CN1OC[C@@H]2CN(C(=O)C(C)(C)C)[C@H](c3ccc(-c4cccnc4)cc3)C[C@@H]21	.	-	-	-	-	.	.
CC(C)CC(NC(N)=O)C(=O)Nc1ccc(Oc2ccccc2)cc1 (stereo not given)	-	-	-	-	-	-	-
O=C(NCCc1ccccc1)c1cccc2c(-c3cccnc3)coc12	.	-	-	-	-	.	.
COC(=O)CC(NC(=O)c1ccc(C)cc1)c1ccccc1 (stereo not given)	-	-	-	-	-	.	.
COc1cc(C(=O)NNC(=O)Cc2cccs2)cc(OC)c1OC	-	-	-	-	-	.	.
COC(=O)c1cn(NC(=O)c2ccc(OC)c(OC)c2)c(=O)c2ccccc12	-	-	-	+	-	-	-
OC(CCCN1CCC(O)(c2ccc(Cl)cc2)CC1)c1ccc(F)cc1 (stereo not given)	-	-	-	-	-	.	.
CC(=O)C1C(c2ccc(F)c(F)c2)NC(=O)NC1(O)C(F)(F)F (stereo not given)	-	-	-	-	-	-	-
CCOc1c(Cl)cc(CNc2ccc(S(N)(=O)=O)cc2)cc1OC	-	-	-	-	-	.	.
COc1ccc(-c2ccc(C)cc2)cc1[C@H]1[C@@H]2C=CCC[C@@]2(C)C(=O)N1Cc1ccccc1	-	-	-	-	-	.	.
Cn1c(SCC(=O)O)nnc1C1CCCCC1	-	-	-	+	-	-	-
O=C(NC1CCCC1)c1ccc(Cn2c(=O)[nH]c3ccsc3c2=O)cc1	-	-	-	-	-	.	.
COc1ccc(-n2nnnc2C(c2ccnc3ccccc23)N2CCN(C/C=C/c3ccccc3)CC2)cc1 (stereo not given)	.	-	-	+	-	-	-
Cc1ccccc1NC1=NC(=S)N(c2ccccc2)C12CCOC(C)(C)C2 (stereo not given)	-	-	-	-	-	.	.
CSCC[C@H](NC(=O)C1CCN(S(=O)(=O)c2ccc(C)cc2)CC1)C(=O)NCc1ccco1	-	-	-	+	-	-	-
